Compounds with a hit are over-represented: about 1.2% of the library has one in this group of screens.
RGS7-Gao reg = modulates binding of RGS7 to human Galphao; binding response (% of control), % at 10 µM; P09471; 220,000 tested, 0.35% active; Multiplexed bead flow cytometry; actives lie on both sides; in the data active means binding response below about 49% or above about 150%; inconclusive means no clear call, values can overlap the other calls; inactive means in between;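 further: fluorescent Galphao held in activated GDP-AlF4 state binding bead-coupled RGS7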
Avidin fluor = compound fluoresces at 488/530 nm on avidin beads | AID 1775 | compound fluorescence 488/530 nm, flow cytometry; hits give high values | 220,000 tested, 0.38% active | fluorescence (KMESF) at 10 µM; in the data active means fluorescence above about 47
GSH bead fluor = GSH bead compound fluorescence profile | GSH beads flow cytometry, compound fluorescence 488/530 nm; hits give high values | fluorescence (KMESF) at 10 µM | 190,000 tested, 0.25% active | AID 1776; in the data active means fluorescence above about 89;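 further: glutathione beads carrying GST-tagged Bcl family fusion proteins plus one bare bead set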
RGS8-Gao reg = human RGS8-Galphao interaction regulation; P09471; multiplexed bead flow cytometry, RGS8-Galphao binding; actives lie on both sides; response (percent of control binding), % at 10 µM; 220,000 tested, 0.34% active; in the data active means response below about 60% or above about 140%; inactive means in between;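 further: Galphao activated as the GDP aluminium fluoride complex binding bead-coupled RGS8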
RGS4-Gao reg = human RGS4-Galphao interaction regulation | P09471 | Multiplexed bead flow cytometry, RGS4-Galphao binding; actives lie on both sides | binding response (% of control), % at 10 µM | 220,000 tested, 0.33% active; in the data active means binding response below about 49% or above about 150%; inactive means in between;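 further: fluorescent Galphao activated with aluminum fluoride binding bead-coupled RGS4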
RGS16-Gao HTS = RGS16-Galphao interaction regulator (human). O15492+P09471. bead-based flow cytometry RGS16-Galphao binding, fluorescence; actives lie on both sides. binding response (% of control), % at 10 µM. 220,000 tested, 0.38% active. AID 1441; call rule not given here;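 further: Galphao activated by GDP with aluminum fluoride before binding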
Target sequence (O15492 whole entry, looked up): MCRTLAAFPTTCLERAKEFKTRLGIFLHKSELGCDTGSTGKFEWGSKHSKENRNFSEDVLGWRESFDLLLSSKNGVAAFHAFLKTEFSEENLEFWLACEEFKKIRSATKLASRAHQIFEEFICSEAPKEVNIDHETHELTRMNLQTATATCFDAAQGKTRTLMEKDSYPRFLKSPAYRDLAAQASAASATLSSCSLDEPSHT
Target sequence (P09471 whole entry, looked up): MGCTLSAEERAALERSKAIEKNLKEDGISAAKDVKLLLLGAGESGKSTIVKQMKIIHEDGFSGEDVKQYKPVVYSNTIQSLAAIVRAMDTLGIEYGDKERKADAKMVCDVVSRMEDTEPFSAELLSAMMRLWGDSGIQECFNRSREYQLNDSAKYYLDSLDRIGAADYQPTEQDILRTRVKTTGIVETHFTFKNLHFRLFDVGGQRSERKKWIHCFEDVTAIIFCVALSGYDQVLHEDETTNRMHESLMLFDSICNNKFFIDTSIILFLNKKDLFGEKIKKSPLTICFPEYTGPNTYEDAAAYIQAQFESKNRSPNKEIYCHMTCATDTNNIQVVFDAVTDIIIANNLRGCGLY
Large screens that a line does not name were inactive.

Cc1noc(C)c1COC(=O)CCCc1c[nH]c2ccccc12	GSH bead fluor 258
COc1c(N2CCN(C(=S)NCc3ccccc3)C(C)C2)c(F)cc2c(=O)c(C(=O)O)cn(C3CC3)c12 (stereo unspecified)	Avidin fluor 55
COc1ccc(-c2cc(-c3ccccc3)nc(SCC(=O)Nc3nccs3)c2C#N)cc1	Avidin fluor 56
Cc1cccc(C)c1NC(=O)COC(=O)c1cc(=O)c2ccccc2o1	RGS7-Gao reg inconclusive (no result: GSH bead fluor)
Cc1c(NS(C)(=O)=O)c(=O)n(-c2ccccc2)n1C	GSH bead fluor 252
CN1CCc2c(sc(/N=C/c3cc(C(C)(C)C)ccc3O)c2C#N)C1	RGS7-Gao reg inconclusive (no result: GSH bead fluor)
CC(=O)Cc1nsc(NC(=O)c2ccc(-c3cc(C(F)(F)F)ccc3Cl)o2)n1	none
CN(C)CCNC(=S)Nc1cccc(Cl)c1	RGS7-Gao reg 14.5, RGS8-Gao reg 12.0, RGS4-Gao reg 21.7, RGS16-Gao HTS 0.9
c1ccc(-c2ccccc2OCCCN2CCOCC2)cc1	none
O=S(=O)(Nc1nc(SCc2ccc(Cl)cc2)n[nH]1)c1ccccc1	RGS7-Gao reg inconclusive (no result: GSH bead fluor)
CN(C)S(=O)(=O)c1cc(C(=O)NCc2ccccc2)c(Cl)cc1Cl	none
COc1ccc(NC(=O)CSc2nnc(CNC(=O)c3ccco3)o2)cc1	none
CCN(C(=O)CSc1nnnn1-c1cc(C)ccc1OC)C1CCS(=O)(=O)C1 (stereo unspecified)	GSH bead fluor 267
Cc1ccc(-c2nnc(SCC(=O)N3CCCC3)o2)cc1	GSH bead fluor 259
O=C(Nc1nc(-c2ccccc2)cs1)c1cccc([N+](=O)[O-])c1	RGS7-Gao reg 12.8, RGS8-Gao reg 11.8, RGS4-Gao reg 21.4, RGS16-Gao HTS 1.7
COc1ccc(-c2[nH]nc3c2C(c2ccc(OC(=O)N4CCOCC4)cc2)C(C#N)=C(N)O3)cc1 (stereo unspecified)	RGS7-Gao reg 45, RGS8-Gao reg 52, RGS4-Gao reg 44
Cc1cc(NC(=O)CN2C(=O)NC(C)(c3ccc(OC(F)F)cc3)C2=O)no1 (stereo unspecified)	Avidin fluor 48
Cc1c(NS(=O)(=O)N2CCCC2)c(=O)n(-c2ccccc2)n1C	none
Cc1nn(-c2cc(Cl)ccc2Cl)c(C)c1C(=O)O	RGS7-Gao reg inconclusive
COC(=O)c1cc(C(=O)NCCC(C)C)cc([N+](=O)[O-])c1	none
CN1CCN(Cc2oc(CO)cc(=O)c2O)CC1	none
COCCN(C(=O)Nc1ccc(OC)cc1OC)C1CCN(C(C)C)CC1	Avidin fluor 51
CCOc1ccc2nc(NC(=O)c3cccc(-c4cc5ccccc5oc4=O)c3)sc2c1	Avidin fluor 74
COc1ccc(C2/C(=C(\O)c3ccc4c(c3)OCCO4)C(=O)C(=O)N2Cc2ccco2)c(OC)c1 (stereo unspecified)	GSH bead fluor 122
CCc1ccc(NS(=O)(=O)c2cccc3nonc23)cc1	none
Cc1c(C(=O)O)c(C(=O)O)c2n1CCS2	RGS7-Gao reg inconclusive (no result: GSH bead fluor)
CC(C)CC(NC(=O)c1ccc(Cl)cc1)C(=O)OCC(=O)c1ccc2c(c1)NC(=O)CO2 (stereo unspecified)	GSH bead fluor 239
CN(Cc1ccccc1)S(=O)(=O)c1ccc(NS(=O)(=O)Cc2ccccc2)cc1	Avidin fluor 50
CCc1nnc(NC(=O)CSc2nccn2-c2cc(C)cc(C)c2)s1	none
O=C(CSc1nnc(COc2ccccc2Cl)o1)NC(=O)NCc1ccco1	RGS7-Gao reg inconclusive (no result: GSH bead fluor)
OC(CSc1c(Cl)cccc1Cl)CN1CCN(c2ccccc2F)CC1 (stereo unspecified)	none
CCOC(=O)/C(C#N)=N/Nc1ccccc1C#N	RGS7-Gao reg inconclusive, Avidin fluor 47 (no result: GSH bead fluor)
O=C(NN=C1CCCCCCCCCCC1)c1cccc(S(=O)(=O)N2CCOCC2)c1	none
Cc1ccnc2nc(C(=O)Nc3nccs3)nn12	GSH bead fluor 253
CN(C(=O)COc1ccc(S(=O)(=O)N2CCOCC2)cc1[N+](=O)[O-])C1CCS(=O)(=O)C1 (stereo unspecified)	RGS7-Gao reg inconclusive (no result: GSH bead fluor)
CC(C)CCc1noc(CN(CC2CCC2)CC2CCCO2)n1 (stereo unspecified)	RGS7-Gao reg inconclusive (no result: GSH bead fluor)
COc1ccc(-c2nnn(CCc3nn[nH]n3)n2)cc1OC	none
O=C(NCc1ccco1)C1CC2CCC1C2 (stereo unspecified)	GSH bead fluor 246
CCOC(=O)c1c(-c2cccc([N+](=O)[O-])c2)csc1NC(=O)C1CCCCC1	GSH bead fluor 166
O=S(=O)(N1CCCCC1)n1nnc2ccccc21	Avidin fluor 49
Cc1ccc(CNc2ncc(-c3ccccc3)n2C)o1	none
CCc1cccc(NC(=O)CS(=O)Cc2nc(-c3ccc(C)cc3)oc2C)c1 (stereo unspecified)	none
CCOC(=O)C1CCN(C(=O)c2cc(C(C)(C)C)nn2Cc2ccccc2)CC1	RGS7-Gao reg inconclusive (no result: GSH bead fluor)
O=C(CSc1nc2ccccc2o1)N1CCCC1	GSH bead fluor 260
Cc1ccc(CNC(=O)c2cnc(-c3ccccn3)nc2C(F)(F)F)cc1	GSH bead fluor 276
Nc1cc(=O)[nH]c(SCc2ccc(Cl)cc2)n1	Avidin fluor 50
CCOC(=O)c1cnn2c1[nH]c(=O)c1ccccc12	Avidin fluor 96
O=C(OCC(=O)N1CCOCC1)c1ccc2c(c1)OCCO2	RGS7-Gao reg 30, RGS8-Gao reg 42, RGS4-Gao reg 32
CCOc1ccc(NC(=S)Nc2ccc(OC(F)(F)F)cc2)cc1	GSH bead fluor 146
CS(=O)(=O)NCCOc1ccc(S(=O)(=O)NCCOc2ccccc2)cc1	RGS7-Gao reg inconclusive
CCCOC(=O)c1ccc(NC(=O)c2ccoc2C)cc1	Avidin fluor 51
O=C(CSc1nnc(CNC(=O)c2ccco2)o1)Nc1ccccc1	Avidin fluor 59
COc1ccc(Cc2noc(COc3ccc(Cl)cc3)n2)cc1	GSH bead fluor 92
CC1CCc2c(nc3sc4c(c3c2N)CCCC4)C1 (stereo unspecified)	none
CCOC(=O)CCC(=O)NCc1ccc2c(c1)cc(C)n2C	Avidin fluor 53
CCOc1cccc(C(=O)Nc2cccc(-c3nnc(-c4ccccc4)o3)c2)c1	none
CN(CC(=O)N1CCN(c2ccccn2)CC1)S(=O)(=O)c1ccccc1	Avidin fluor 49

Screening data: PubChem, NMMLSC
